Shiga inhibitor – A qHTS for Small Molecule Inhibitors of Shiga Toxin; Vero cells, Shiga toxin protein synthesis inhibition reporter; inhibition, % at 38.7 µM; 290,000 compounds, 9.2% hits; in the data active = inhibition mostly above about 28%, no sharp cut-off; inactive = mostly below about 43%; note: 0% is about no effect
Pf growth 96h – Primary qHTS for delayed death inhibitors of the malarial parasite plastid, 96 hour incubation | Potency, µM (top dose mostly 28.7 µM), for inactives: at the top dose activity change, negative = inhibition, most hits filed as inhibitors | AID 504834, 2011 | 320,000 compounds, 6.9% hits | P. falciparum luciferase reporter growth, 96 h; note: potency is the fitted concentration of half-maximal effect; % is set by controls: 0 for no effect and ±100 for the full control effect
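Erythrocytes infected with luciferase-expressing P. falciparum were dispensed at 2% hematocrit and 0.05% parasitemia (final), then incubated with compounds 96 hours at 37 C in 5% CO2. Luminescence after detection reagent addition reported growth.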
Cycloheximide cs – Cycloheximide Counterscreen for Small Molecule Inhibitors of Shiga Toxin. cell reporter, cycloheximide protein synthesis inhibition counterscreen. max response, %. 300,000 compounds, 12% hits; in the data active = max response mostly above about 13%, no sharp cut-off; inactive = mostly below about 14%; note: read at 38.3 µM for the half of the compounds with a filed dose; 0% is about no effect
Pf growth 48h – Primary qHTS for delayed death inhibitors of the malarial parasite plastid, 48 hour incubation. P. falciparum luciferase growth in erythrocytes, 48 h. Potency, µM (highest dose often 28.7 µM), without a hit: at the top dose activity change, negative = inhibition, usual class: inhibitors. 310,000 compounds, 5.9% hits; note: potency is the fitted concentration of half-maximal effect; % is set by controls: 0 for no effect and ±100 for the full control effect
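Firefly luciferase activity from engineered P. falciparum reports growth; inhibitors lower the luminescent signal. Cultures contained 2% hematocrit erythrocytes at 0.1% final parasitemia.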
SARS PLP yeast – qHTS of Yeast-based Assay for SARS-CoV PLP | Potency, µM (titrated, usually from 32.9 µM), without a hit: at the highest dose activity, positive = growth rescue, usual class: activators | 330,000 compounds, 0.19% hits | S. cerevisiae expressing SARS-CoV PLpro, growth rescue; calls by dose curve; note: potency is the fitted concentration of half-maximal effect; 0% is about no effect; nearly all actives have a fitted effect of over 55% in size
NS1 function inh – qHTS Assay for Inhibitors of Influenza NS1 Protein Function; 270,000 compounds, 0.4% hits; Potency, µM (series often up to 46.1 µM), for the others: top-dose activity, positive = more growth; calls by dose curve; note: potency is the fitted concentration of half-maximal effect; actives are rising curves; nearly all actives have a fitted effect of over 50% in size
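In this qHTS, NS1 from influenza A is expressed in budding yeast, where it slows growth. Cells are switched from glucose to 2% galactose medium (pH 6.0, -URA), treated with compound, and growth recovery is read at OD600.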
Active calls of the source: *; i = inactive; ? = inconclusive; nt = no result shown; [ ] = another dose, or the depositor's remark. The list is not random: actives were taken first. Their share in the collection is about 21%. Unless noted, calls come from the whole dose curve; as a rule, active = well fitted inhibition curve with a large enough effect; inconclusive = small, poorly fitted or top-dose-only effect, or another doubt; inactive = no such curve, though single readings can be large or run the other way.

SMILES	Shiga inhibitor	Pf growth 96h	Cycloheximide cs	Pf growth 48h	SARS PLP yeast	NS1 function inh
Cc1cc(CC(=O)O)n(C)c1C(=O)c1ccc(Cl)cc1	4	46%	10	38%	-5%	nt
CC(=O)n1c(COS(C)(=O)=O)nc2ccccc21	nt	nt	nt	nt	nt	1%
COC1OC(COC(=O)c2ccccc2)C(OC(=O)c2ccccc2)C1OC(=O)c1ccccc1 (centres undefined)	-4	?	2	?	2%	-10%
Nc1ccccc1C(=O)Nc1cccc2ccccc12	36*	111%	35*	150%	-2%	16%
Cc1cc(Cl)c2oc(C(=O)N(C)CCCCN3CCOCC3)c(C)c2c1	-2	?	-1	-13%	-4%	18%
CC1CN(C(=O)CSc2nnc(-c3ccccc3)o2)CC(C)O1 (centres undefined)	-31	-19%	-2	-9%	2%	0%
CCN1CCN(S(=O)(=O)c2cc(OCC(=O)NC3CCCCC3)c(C)cc2Cl)CC1	-1	2%	-2	2.1µM*	0%	-3%
CCOC(=O)Cc1csc(NC(=O)/C=C/c2ccc(OC)cc2)n1	115*	14%	37*	21%	-3%	nt
CCCCn1c(N)c(N(CC(C)C)C(=O)C2CC(=O)N(Cc3ccco3)C2)c(=O)[nH]c1=O (centres undefined)	7	?	4	26%	3%	15%
CC(=O)c1ccc(NC(=O)Cn2cnc(S(=O)(=O)N3CCC(C)CC3)c2)cc1	18	5%	-7	8%	0%	-10%
CC(=O)N1CCN(S(=O)(=O)c2ccc(S(=O)(=O)N3CCCC(C)C3)cc2)CC1 (centres undefined)	-9	19%	-2	35%	1%	2%
COC(=O)CNC(c1ccccc1)c1cc(Br)ccc1NC(=O)CNC(=O)OCc1ccccc1 (centres undefined)	-7	?	-1	?	-27%	-21%
COc1ccc([C@@H]2[C@@H]3C(=O)N(C(C)(C)C)C(=O)[C@@H]3[C@]3(CC(C)C)C(=O)N(c4ccc(C(F)(F)F)cc4)C(=O)N23)cc1	-2	3.7µM*	-3	12µM*	11%	7%
Cc1ccc(NC(=O)c2cc(=O)c3ccccc3o2)c(C)c1	-4	3%	2	76%	-19%	4%
O=C(CSCC(=O)N1CCCCC1)Nc1nc(-c2cccs2)cs1	108	32%	20*	nt	-9%	-95%
O=C(Nc1ccncc1)c1cc(S(=O)(=O)N2CCN(c3ccccc3)CC2)ccc1Cl	nt	?	nt	12µM*	2%	nt
O=C(NCC1CC1)Nc1cccc(Cl)c1	86*	13%	25*	33%	-4%	-6%
N#CCSc1ccccc1NC(=O)COC(=O)CCNC(=O)c1ccc([N+](=O)[O-])cc1	nt	3%	nt	13%	-2%	nt
CCOC(=O)N1CCN(C(=O)CSCC(=O)Nc2nc(-c3ccccc3)cs2)CC1	30*	67%	-2	-13%	9%	-15%
O=C(Nc1ccc2oc(-c3cccnc3)nc2c1)c1ccco1	47	-9%	36*	-26%	-9%	-75%
CN(c1ccccc1)S(=O)(=O)c1ccc(C(=O)Nc2nnc(C3CC3)o2)cc1	-14	5.2µM*	0	12µM*	7%	nt
COc1cccc(C(=O)NCc2cn3ccsc3n2)c1	9	22%	16*	18%	1%	3%
COc1ccc(Cl)cc1NC(=O)C/C(C)=N/NC(=O)c1ccc(O)cc1	68*	?	31*	12%	-8%	21%
CCOC(=O)C1=C(C)NC(C)=C(C(=O)OCC)C1/C=C/c1ccccc1	9	?	2	?	-11%	-8%
Cc1cc2c(c(=O)n1Cc1ccccc1)C1O[C@](c3ccsc3)(Cc3ccccc31)O2	i	?	-3	1.2µM*	-5%[6.58 µM]	-35%
SMILES	Shiga inhibitor	Pf growth 96h	Cycloheximide cs	Pf growth 48h	SARS PLP yeast	NS1 function inh
O=C(O)c1ccc(-n2cccc2/C=C2/NC(=O)N(c3cccc(Cl)c3)C2=O)cc1	-17	3%	-2	-1%	5%	nt
CCC(C)(C)NC(=O)C(c1ccc(F)cc1)N(Cc1ccccc1)C(=O)c1cnccn1 (centres undefined)	14	0%	-1	?	1%	nt
CCOC(=O)c1cc(-c2ccc(OC)cc2F)nc2c1c(C)nn2CCC#N	-15	?	-3	?	-7%	-12%
CC(C)NC(=O)CC1C(=O)N(Cc2ccccc2)C(C)c2nc3ccccc3n21 (centres undefined)	-8	-24%	-6	-2%	-6%	nt
Cn1c(O)c(N=NC(=O)CNC(=O)c2cccnc2)c2ccccc21	-1	37%	-3	14%	-1%	-9%
Nc1ccc(-n2cc(-c3ccccc3)[nH]c2=S)cc1	61*	?	33*	-11%	-3%	-1%
Nc1nc(CN2CCN(Cc3ccccc3)CC2)nc(Nc2ccccc2)n1	-3	13µM*	5	?	-5%	-4%
CC(=O)N1CCN(c2ccc(NC(=O)c3cccc(C)c3)cc2)CC1	nt	?	13*	70%	4%	9%
N#Cc1cnn2c3c(cnc12)C(=O)N1CCc2ccccc2C1C3 (centres undefined)	-4	8%	-4	0%	-6%	nt
COCCN(C(=S)Nc1cccc(OC)c1)C1CCN(C(C)C)CC1	-4	13µM*	-2	1%	-31%	-8%
COC(=O)c1ccc(CNC(=O)COC(=O)/C=C/c2cc(OC)c(OC)c(OC)c2)cc1	nt	nt	nt	nt	-3%	nt
O=C(CCc1ccccc1)Nc1ccc(F)cc1F	67*	nt	23*	62%	-1%	2%
COc1cc2c(cc1OC)/C(=C/C(=O)c1ccccc1)NCC2	-10	-3%	-2	-11%	-3%	-1%
O=C1C=CN2CCOCC2C1 (centres undefined)	nt	nt	nt	nt	29%	nt
CCN1C(=O)c2ccccc2Sc2ccc(C(=O)O)cc21	27	8%	-1	nt	0%	5%
C/C(CC(=O)Nc1cccc(C(F)(F)F)c1)=N\NC(=O)c1cnccn1	53*	-17%	26*	-12%	-2%	22%
Cc1c(C(=O)N2CCCCC2)c(S(=O)(=O)N2CCN(c3ccc(Cl)cc3)CC2)c(C)n1C	-14	-6%	-2	?	1%	3%
O=C(Nc1ncn[nH]1)c1ccccc1O	1	94%	0	80%	0%	-4%
O=C(Nc1ccc(N2CCCC2)cc1)c1cccc(Cl)c1	52*	-14%	25*	92%	-2%	3%
CCOc1ccc(OCCC(=O)OCC(=O)N2CCN(c3ccc(OC)cc3)CC2)cc1	nt	27%	nt	61%	3%	nt
COc1ccc(/C=C/CN2CCC(CO)(Cc3ccccc3Cl)CC2)cc1	17	?	12	?	0%	3%
CCOC(=O)Cc1csc(NC(=O)COc2cccc(C)c2)n1	-5	-22%	-1	-10%	6%	nt
COc1ccc(CNc2oc(COc3ccc(Cl)cc3)nc2C#N)cc1	-2	nt	-3	-20%	-17%	-45%
Cc1ccsc1CN(C)C(=O)c1ccc(Oc2ccccc2)cc1	63*	-26%	18*	12%	-28%	-36%
Cc1ccccc1C(=O)Nc1cccc(N)c1	31*	nt	18*	32%	-4%	13%
Cc1ccc(C(=O)Nc2ccccc2OC(F)F)cc1	45*	29%	37*	nt	-9%	-17%
